{"source": "paper PMC5540273", "about": "(PLoS ONE, 2017);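 note: KINOMEscan kinase panel screen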"}
{"test_system": "T1, MST1", "T1 construct": "gene STK4", "conditions": "concentration: 1 μM,replicates: in singlicate; n = 1", "units": {"%Inh": "%"}}
{"compound": "Cl.Oc1cc(-c2nc(-c3ccccc3)[nH]c2-c2ccncc2)ccc1Cl", "note": "[SB-386023]", "%Inh": 0}
{"compound": "Cc1cc(C(=O)Nc2ccc(Oc3ccc4nc(NC(=O)C5CC5)cn4n3)cc2)nn1-c1ccccc1", "%Inh": 13}
{"compound": "O=C(NCCNc1ccnc(NCc2ccc(F)cc2)n1)c1cc2ccccc2s1", "note": "[GSK1379944]", "%Inh": 0}
{"compound": "C[C@@H](Oc1cc(-c2cnn(C3CCNCC3)c2)cnc1N)c1c(Cl)ccc(F)c1Cl", "%Inh": 56}
{"compound": "CNC(=O)c1ccccc1Sc1ccc2c(/C=C/c3ccccn3)n[nH]c2c1", "%Inh": 0}
{"compound": "C=CC(=O)Nc1cc2c(Nc3ccc(F)c(Cl)c3)ncnc2cc1OCCCN1CCOCC1", "note": "[GW781483]", "%Inh": 1}
{"compound": "CC(C)Nc1cc(-c2ccc3c(N)n[nH]c3c2)nc(N)n1", "note": "[GSK2221681]", "%Inh": 0}
{"compound": "Nc1nc(Nc2ccccc2)cc(-c2ccc3c(N)n[nH]c3c2)n1", "note": "[GSK2225749]", "%Inh": 7}
{"compound": "CN(C)CC(O)COc1ccc(Nc2nccc(-c3cnn4nc(N5CCOCC5)ccc34)n2)cc1", "note": "(stereo not drawn) [GW767488]", "%Inh": 0}
{"compound": "Cc1cc2cn[nH]c2cc1-c1cccc2c(N)c(C(N)=O)nnc12", "%Inh": 90.2}
{"compound": "O=C(NCCCN1CCOC1=O)c1cnc(NCc2cc(Cl)ccc2Cl)nc1NC1CCCC1", "%Inh": 27}
{"compound": "CCn1c(-c2nonc2N)nc2c(C#CC(C)(C)O)nc(OCCN)cc21.Cl.Cl", "note": "[GSK902056]", "%Inh": 0}
{"compound": "Cc1n[nH]c2ccc(-c3cc(OC[C@@H](N)Cc4ccccc4)cnc3-c3ccoc3)cc12.O=C(O)C(F)(F)F.O=C(O)C(F)(F)F", "note": "[GSK507358]", "%Inh": 2}
{"compound": "CN(C)CCOc1ccc(-c2cc(-c3c[nH]nc3-c3ccccn3)ccn2)cc1", "note": "[GW835314]", "%Inh": 25}
{"compound": "Cl.Cl.NC[C@H](CC1CCCCC1)NC(=O)c1cc(Br)c(-c2ccnc3[nH]ccc23)s1", "note": "[GSK1581427]", "%Inh": 0}
{"compound": "CC(C)N1C(=O)Cc2cc(Nc3ncc(C(F)(F)F)c(NCc4cccc(S(C)(=O)=O)c4)n3)ccc21", "%Inh": 0}
{"compound": "NC(=O)c1cc(-c2ccccc2)cc2c(C3CCNCC3)c[nH]c12", "note": "[GSK301362]", "%Inh": 43}
{"compound": "Cc1ccc2c(-c3ccncc3)c(-c3ccc(F)cc3)nn2c1.Cl", "note": "[GW461484]", "%Inh": 5}
{"compound": "COc1ccc(C[C@@H](CN)NC(=O)c2cc(Br)c(-c3ccnc4[nH]ccc34)s2)cc1.Cl.Cl", "note": "[GSK1389063]", "%Inh": 0}
{"compound": "Cl.Cl.Nc1nc(-c2ccc3c(N)n[nH]c3c2)cc(N2CCCC(NC(=O)c3ccccc3)C2)n1", "note": "(stereo not drawn) [GSK2286775]", "%Inh": 0}
{"compound": "CCN(CC)CCOc1ccc(Nc2ncc3cc(-c4c(Cl)cccc4Cl)c(=O)n(C)c3n2)cc1", "note": "[SB-601273]", "%Inh": 57}
{"compound": "CCN(CC)CCCCNc1ncc2cc(-c3c(Cl)cccc3Cl)c(NC(=O)NC(C)(C)C)nc2n1", "%Inh": 40}
{"compound": "Cc1ccc(-n2nc(C(C)(C)C)cc2NC(=O)Nc2ccc(OCCN3CCOCC3)c3ccccc23)cc1", "note": "[GW839464]", "%Inh": 0}
{"compound": "C[C@@H]1CCN(C(=O)CC#N)C[C@@H]1N(C)c1ncnc2[nH]ccc12", "%Inh": 3}
{"compound": "C[C@H]1Oc2cc(cnc2N)-c2c(nn(C)c2C#N)CN(C)C(=O)c2ccc(F)cc21", "%Inh": 19}
{"compound": "Cc1occc1-c1nc(N)c(OC[C@@H](N)Cc2c[nH]c3ccccc23)cc1-c1cc2c(C)n[nH]c2cn1", "note": "[GSK1660450]", "%Inh": 96.8}
{"compound": "Cl.Cl.NC[C@H](Cc1ccc(C(F)(F)F)cc1)NC(=O)c1cc(Br)c(-c2ccnc3[nH]ccc23)s1", "note": "[GSK1487252]", "%Inh": 0}
{"test_system": "T2, MST2", "T2 construct": "gene STK3", "conditions": "concentration: 1 μM,replicates: in singlicate; n = 1", "units": {"%Inh": "%"}}
{"compound": "Cl.Oc1cc(-c2nc(-c3ccccc3)[nH]c2-c2ccncc2)ccc1Cl", "note": "[SB-386023]", "%Inh": 27}
{"compound": "Cc1cc(C(=O)Nc2ccc(Oc3ccc4nc(NC(=O)C5CC5)cn4n3)cc2)nn1-c1ccccc1", "%Inh": 0}
{"compound": "O=C(NCCNc1ccnc(NCc2ccc(F)cc2)n1)c1cc2ccccc2s1", "note": "[GSK1379944]", "%Inh": 0}
{"compound": "C[C@@H](Oc1cc(-c2cnn(C3CCNCC3)c2)cnc1N)c1c(Cl)ccc(F)c1Cl", "%Inh": 0}
{"compound": "CNC(=O)c1ccccc1Sc1ccc2c(/C=C/c3ccccn3)n[nH]c2c1", "%Inh": 50}
{"compound": "C=CC(=O)Nc1cc2c(Nc3ccc(F)c(Cl)c3)ncnc2cc1OCCCN1CCOCC1", "note": "[GW781483]", "%Inh": 0}
{"compound": "CC(C)Nc1cc(-c2ccc3c(N)n[nH]c3c2)nc(N)n1", "note": "[GSK2221681]", "%Inh": 0}
{"compound": "Nc1nc(Nc2ccccc2)cc(-c2ccc3c(N)n[nH]c3c2)n1", "note": "[GSK2225749]", "%Inh": 5}
{"compound": "CN(C)CC(O)COc1ccc(Nc2nccc(-c3cnn4nc(N5CCOCC5)ccc34)n2)cc1", "note": "(stereo not drawn) [GW767488]", "%Inh": 0}
{"compound": "Cc1cc2cn[nH]c2cc1-c1cccc2c(N)c(C(N)=O)nnc12", "%Inh": 88}
{"compound": "O=C(NCCCN1CCOC1=O)c1cnc(NCc2cc(Cl)ccc2Cl)nc1NC1CCCC1", "%Inh": 35}
{"compound": "CCn1c(-c2nonc2N)nc2c(C#CC(C)(C)O)nc(OCCN)cc21.Cl.Cl", "note": "[GSK902056]", "%Inh": 0}
{"compound": "Cc1n[nH]c2ccc(-c3cc(OC[C@@H](N)Cc4ccccc4)cnc3-c3ccoc3)cc12.O=C(O)C(F)(F)F.O=C(O)C(F)(F)F", "note": "[GSK507358]", "%Inh": 33}
{"compound": "CN(C)CCOc1ccc(-c2cc(-c3c[nH]nc3-c3ccccn3)ccn2)cc1", "note": "[GW835314]", "%Inh": 0}
{"compound": "Cl.Cl.NC[C@H](CC1CCCCC1)NC(=O)c1cc(Br)c(-c2ccnc3[nH]ccc23)s1", "note": "[GSK1581427]", "%Inh": 0}
{"compound": "CC(C)N1C(=O)Cc2cc(Nc3ncc(C(F)(F)F)c(NCc4cccc(S(C)(=O)=O)c4)n3)ccc21", "%Inh": 35}
{"compound": "NC(=O)c1cc(-c2ccccc2)cc2c(C3CCNCC3)c[nH]c12", "note": "[GSK301362]", "%Inh": 86}
{"compound": "Cc1ccc2c(-c3ccncc3)c(-c3ccc(F)cc3)nn2c1.Cl", "note": "[GW461484]", "%Inh": 7}
{"compound": "COc1ccc(C[C@@H](CN)NC(=O)c2cc(Br)c(-c3ccnc4[nH]ccc34)s2)cc1.Cl.Cl", "note": "[GSK1389063]", "%Inh": 34}
{"compound": "Cl.Cl.Nc1nc(-c2ccc3c(N)n[nH]c3c2)cc(N2CCCC(NC(=O)c3ccccc3)C2)n1", "note": "(stereo not drawn) [GSK2286775]", "%Inh": 8}
{"compound": "CCN(CC)CCOc1ccc(Nc2ncc3cc(-c4c(Cl)cccc4Cl)c(=O)n(C)c3n2)cc1", "note": "[SB-601273]", "%Inh": 58}
{"compound": "CCN(CC)CCCCNc1ncc2cc(-c3c(Cl)cccc3Cl)c(NC(=O)NC(C)(C)C)nc2n1", "%Inh": 31}
{"compound": "Cc1ccc(-n2nc(C(C)(C)C)cc2NC(=O)Nc2ccc(OCCN3CCOCC3)c3ccccc23)cc1", "note": "[GW839464]", "%Inh": 33}
{"compound": "C[C@@H]1CCN(C(=O)CC#N)C[C@@H]1N(C)c1ncnc2[nH]ccc12", "%Inh": 0}
{"compound": "C[C@H]1Oc2cc(cnc2N)-c2c(nn(C)c2C#N)CN(C)C(=O)c2ccc(F)cc21", "%Inh": 19}
{"compound": "Cc1occc1-c1nc(N)c(OC[C@@H](N)Cc2c[nH]c3ccccc23)cc1-c1cc2c(C)n[nH]c2cn1", "note": "[GSK1660450]", "%Inh": 78}
{"compound": "Cl.Cl.NC[C@H](Cc1ccc(C(F)(F)F)cc1)NC(=O)c1cc(Br)c(-c2ccnc3[nH]ccc23)s1", "note": "[GSK1487252]", "%Inh": 0}
